Measurements reported in PubChem BioAssay (Tox21).
Results filed as inconclusive are left out. Activity calls are given as the source filed them. Unless noted, the call rests on the fitted dose curve; in most records, active means well fitted curve in the direction sought with a large enough effect in the repeat runs; inconclusive means weak or mixed curves; inactive means no such curve, though single readings can be large; an effect the other way counts as inactive or inconclusive.

Experiments:
[1] = qHTS assay to identify small molecule agonists of the RXR signaling pathway - cell viability counter screen (AID 1159529);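 further: HEK 293T cells carrying an RXR-alpha UAS beta-lactamase reporter; series mostly up to about 77 µM; nearly all actives have a fitted effect of over 50% in size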
Procedure, shortened: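 Counter screen: CellTiter-Glo luminescence. Cells: RXR-alpha-UAS-bla HEK 293T. Medium: 2% charcoal-stripped FBS. Treatment: 16 h, 37 C. Reagent incubation: 30 min, RT.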

[2] = qHTS assay to identify small molecule antagonists of the retinoic acid receptor (RAR) signaling pathway (AID 1159552; further: nearly all actives have a fitted effect of over 50% in size)
Procedure, shortened: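 Antagonism of retinol-induced RARE reporter activity was measured in C3RL4 cells. Exposure to compounds and 1 uM final retinol lasted 6 hr at 37 C, with luminescence as endpoint.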

[3] = qHTS assay to identify small molecule agonists of the retinoic acid receptor (RAR) signaling pathway (AID 1159553)
Procedure, shortened: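 Cell line C3RL4, RARE luciferase reporter. Treatment: compounds in DMSO, 6 hr, 37 C, 5% CO2, after overnight plating. Detection: luminescence, 30 min RT after reagent.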

[4] = qHTS assay to identify small molecule antagonists of the estrogen related receptor (ERR) signaling pathway from Tox21 library - cell viability counter screen (AID 1224834); further: nearly all actives have a fitted effect of over 30% in size
Procedure, shortened: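 Viability readout (CellTiter-Fluor fluorescence, 30 min at 37 C) multiplexed with the ERR assay; cells treated 17.5 h at 37 C with compounds delivered in DMSO.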

[5] = biological target: Luciferin 4-monooxygenase (Photinus pyralis) (UniProt P08659); assay: qHTS assay to identify small molecule inhibitors of firefly luciferase (AID 1224835); further: nearly all actives have a fitted effect of over 25% in size; further: potency means the concentration at half of the fitted maximal effect; on activity change, negative = inhibition: series mostly up to about 120 µM
Procedure, shortened: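 Quantitative HTS format; KM concentrations of both substrates. Purified P. pyralis FLuc activity quantified from luminescence images.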

[6] = qHTS assay to identify small molecule agonists of the constitutive androstane receptor (CAR) signaling pathway - cell viability counter screen (AID 1224836); further: series mostly up to about 92 µM; nearly all actives have a fitted effect of over 45% in size
Procedure, shortened: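 Double-stable HepG2 hepatoma cells (hCAR plus CYP2B6-2.2kb) are treated for 23 h at 37 C with test compounds in 15-point concentration series. PK11195 at 0.75 uM final is co-added. Cell viability is quantified by CellTiter-Fluor.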

[7] = qHTS assay to identify small molecule antagonists of the constitutive androstane receptor (CAR) signaling pathway - cell viability counter screen (AID 1224837); further: series mostly up to about 92 µM; nearly all actives have a fitted effect of over 45% in size
Procedure, shortened: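 Fluorescence from CellTiter-Fluor served as the viability signal. Human hepatoma HepG2 cells stably bearing hCAR and CYP2B6-2.2kb received compound plus CITCO (50 nM final) for 23 hr.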

[8] = biological target: Nuclear receptor subfamily 1 group I member 3 (Homo sapiens) (UniProt Q14994); assay: qHTS assay to identify small molecule antagonists of the constitutive androstane receptor (CAR) signaling pathway (AID 1224838);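 further: HepG2 cells stably expressing hCAR with CYP2B6 luciferase reporter stimulated by CITCO; nearly all actives have a fitted effect of over 40% in size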
Procedure, shortened: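 Quantitative HTS in double-stable HepG2-CYP2B6-hCAR cells. After 4 h plating, cells get compound (15 concentrations) and CITCO at 50 nM final, incubate 24 h at 37 C, then ONE-Glo luminescence is read.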

[9] = biological target: Nuclear receptor subfamily 1 group I member 3 (Homo sapiens) (UniProt Q14994); assay: qHTS assay to identify small molecule agonists of the constitutive androstane receptor (CAR) signaling pathway (AID 1224839);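 further: HepG2 cells stably carrying human CAR and a CYP2B6 luciferase reporter; series mostly up to about 92 µM; nearly all actives have a fitted effect of over 15% in size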
Procedure, shortened: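 Readout: firefly luciferase luminescence via ONE-Glo. System: HepG2 double-stable for hCAR and CYP2B6-2.2kb. Conditions: 15-point compound titration, PK11195 at 0.75 uM final, 24 h incubation.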

[10] = qHTS assay to identify small molecule antagonists of the estrogen related receptor signaling pathway with the pleiotropic PPARgamma coactivator (PGC) from Tox21 10K library - cell viability counter screen (AID 1224840; active means well fitted cell-killing curve with a large enough effect in the repeat runs, not every such curve was filed as active; further: nearly all actives have a fitted effect of over 40% in size)
Procedure, shortened: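 Compounds in DMSO, alongside positive and negative controls, were pinned onto PGC/ERR cells (2,000 per well). Exposure lasted 17.5 hours at 37 C, followed by a 30-minute CellTiter-Fluor incubation and fluorescence reading.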

[11] = biological target: Thyrotropin receptor (Homo sapiens) (UniProt P16473); assay: qHTS assay to identify small molecule agonists of the thyroid stimulating hormone receptor (TSHR) signaling pathway (AID 1224843; calls by dose curve; further: nearly all actives have a fitted effect of over 45% in size)
Procedure, shortened: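 TSHR-expressing HEK293 cells (800 per well) were exposed to compounds for 30 min at room temperature. cAMP was then detected by HTRF competition with cAMP-d2 and anti-cAMP cryptate, read after 1 h at room temperature. Fifteen concentrations, triplicate.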

[12] = qHTS assay to identify small molecule agonists of the hypoxia (HIF-1) signaling pathway - cell viability counter screen (AID 1224844; calls by dose curve; further: nearly all actives have a fitted effect of over 50% in size)
Procedure, shortened: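 Luminescent ATP content (CellTiter-Glo, 30 min, room temperature) served as the viability measure in HRE-bla ME-180 cells exposed to compounds for 17 hrs in low-serum medium (0.5% dialyzed FBS).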

[13] = qHTS assay to identify small molecule agonists of the hypoxia (HIF-1) signaling pathway (AID 1224846; active means well fitted activation curve with a large enough effect in the signal ratio in the repeat runs, not every such curve was filed as active; the % refers to the signal ratio)
Procedure, shortened: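 Measured by blue/green FRET after loading CCF4-AM: beta-lactamase expressed from a hypoxia response element in ME-180 cells. Test agents were delivered in DMSO and left 17 hrs; cells had been plated 5 hrs earlier in low-serum (0.5% dialyzed FBS) medium.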

[14] = qHTS assay to identify small molecule agonists of H2AX - cell viability counter screen (AID 1224847; calls by dose curve; further: top concentration of the series differs between compounds; nearly all actives have a fitted effect of over 30% in size)
Procedure, shortened: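 For this counter screen, overnight-attached CHO-K1 cells received test compounds (15 concentrations, 0.76% DMSO final); 3 hr later at 37C, CellTiter-Glo reagent was added and luminescence recorded after 30 min at room temperature.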

[15] = qHTS RealTime-Glo MT Cell Viability Assay in HepG2 cells - 24 hour (AID 1224867); further: nearly all actives have a fitted effect of over 50% in size
Procedure, shortened: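 Real-time, nonlytic viability: 600 HepG2 cells/well mixed with NanoLuc enzyme plus prosubstrate; 5 h settle, compound (DMSO) added by pintool; luminescence monitored over 40 h at 37 C.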

[16] = qHTS assay to identify small molecule agonists of H2AX (AID 1224845; active means well fitted activation curve with a large enough effect in the signal ratio in the repeat runs, not every such curve was filed as active; the % refers to the signal ratio)
Procedure, shortened: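 Wild-type CHO-K1 cells plated overnight, then exposed 3 hr at 37C to compounds at 15 concentrations (0.76% DMSO). Lysed, then HTRF anti-pH2AX(S139)-cryptate/anti-H2AX-d2 detection after 24 hr at room temperature; emissions 665 and 620 nm.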
On the % scale 0 is the no-effect control and ±100 the full control effect.

Luciferin 4-monooxygenase (Photinus pyralis), sequence (P08659 whole entry, looked up): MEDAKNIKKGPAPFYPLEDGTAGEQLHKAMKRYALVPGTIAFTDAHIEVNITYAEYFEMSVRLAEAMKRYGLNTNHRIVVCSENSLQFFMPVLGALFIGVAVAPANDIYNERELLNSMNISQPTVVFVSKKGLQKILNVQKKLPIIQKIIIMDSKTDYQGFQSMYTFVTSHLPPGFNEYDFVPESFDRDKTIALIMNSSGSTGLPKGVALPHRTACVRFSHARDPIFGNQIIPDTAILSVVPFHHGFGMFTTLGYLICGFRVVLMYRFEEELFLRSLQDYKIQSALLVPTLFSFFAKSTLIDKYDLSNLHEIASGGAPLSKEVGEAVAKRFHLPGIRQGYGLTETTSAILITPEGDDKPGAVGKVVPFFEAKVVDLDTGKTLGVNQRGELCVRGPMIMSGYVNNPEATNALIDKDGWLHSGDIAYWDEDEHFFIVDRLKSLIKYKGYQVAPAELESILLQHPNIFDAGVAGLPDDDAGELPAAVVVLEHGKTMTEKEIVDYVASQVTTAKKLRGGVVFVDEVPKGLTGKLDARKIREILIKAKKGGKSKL
Thyrotropin receptor (Homo sapiens), sequence (P16473 whole entry, looked up): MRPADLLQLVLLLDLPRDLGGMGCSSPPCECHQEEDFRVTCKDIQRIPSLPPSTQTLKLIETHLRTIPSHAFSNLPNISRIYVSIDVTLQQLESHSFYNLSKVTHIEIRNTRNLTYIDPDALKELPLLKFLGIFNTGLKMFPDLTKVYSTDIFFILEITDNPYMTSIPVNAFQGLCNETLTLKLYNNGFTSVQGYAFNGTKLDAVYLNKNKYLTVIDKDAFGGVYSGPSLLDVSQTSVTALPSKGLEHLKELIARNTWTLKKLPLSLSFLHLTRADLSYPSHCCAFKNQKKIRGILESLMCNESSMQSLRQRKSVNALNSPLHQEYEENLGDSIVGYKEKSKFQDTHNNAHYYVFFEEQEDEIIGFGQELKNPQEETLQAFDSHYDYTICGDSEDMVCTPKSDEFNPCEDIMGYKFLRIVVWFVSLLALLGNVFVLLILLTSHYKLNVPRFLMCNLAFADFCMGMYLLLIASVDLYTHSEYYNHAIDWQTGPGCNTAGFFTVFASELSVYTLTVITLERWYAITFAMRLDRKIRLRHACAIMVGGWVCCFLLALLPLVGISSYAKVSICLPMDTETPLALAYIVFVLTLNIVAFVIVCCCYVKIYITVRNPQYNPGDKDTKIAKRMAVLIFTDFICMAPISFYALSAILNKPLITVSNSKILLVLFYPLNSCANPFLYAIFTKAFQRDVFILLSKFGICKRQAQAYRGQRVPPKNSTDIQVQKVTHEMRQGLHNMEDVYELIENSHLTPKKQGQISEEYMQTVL
Nuclear receptor subfamily 1 group I member 3 (Homo sapiens), sequence (Q14994 whole entry, looked up): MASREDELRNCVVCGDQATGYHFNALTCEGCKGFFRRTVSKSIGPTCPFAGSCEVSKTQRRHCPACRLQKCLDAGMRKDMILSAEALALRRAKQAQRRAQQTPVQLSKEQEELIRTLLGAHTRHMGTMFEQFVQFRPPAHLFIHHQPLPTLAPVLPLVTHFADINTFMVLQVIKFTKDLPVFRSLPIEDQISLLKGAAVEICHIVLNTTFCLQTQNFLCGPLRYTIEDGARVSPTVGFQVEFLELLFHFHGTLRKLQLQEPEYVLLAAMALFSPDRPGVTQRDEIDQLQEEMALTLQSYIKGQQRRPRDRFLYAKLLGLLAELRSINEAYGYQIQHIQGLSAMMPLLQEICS

O=C[O][Al]([O]C=O)[O]C=O
active: Potency [5] 63.3 µM
inactive: outcome [1] | outcome [2] | Potency [3] | outcome [4] | outcome [6] | outcome [7] | Potency [8] | Potency [9] | outcome [10] | outcome [11] | outcome [12] | outcome [13] | outcome [14] | outcome [15]

CN(C)CCCCl
inactive: outcome [1] | outcome [2] | Potency [3] | outcome [4] | Potency [5] | outcome [6] | outcome [7] | Potency [8] | Potency [9] | outcome [10] | outcome [11] | outcome [12] | outcome [16] | outcome [13] | outcome [14] | outcome [15]

N[C@@H](CSCCCO)C(=O)O
inactive: activity change, negative = cytotoxicity [1] -0.377% [at 15.8 µM] | activity, negative = inhibition [2] 1.93% [at 19 µM] | Potency [3] | viability change, negative = cytotoxic [4] 1.22% [at 19 µM] | activity change, negative = inhibition [5] -1.72% [at 23.6 µM] | viability change, negative = cytotoxic [6] 3.99% [at 19 µM] | activity, negative = inhibition [8] 5.4% [at 19 µM] | activation [9] 0.0803% [at 19 µM] | viability change, negative = cytotoxic [10] -0.0206% [at 19 µM] | activation [11] 0.239% [at 19 µM] | activation (H2AX phosphorylation) [16] 1.1% [at 31.6 µM] | activation [13] -1.56% [at 15.8 µM] | activity change, negative = cytotoxicity [14] -1.29% [at 31.6 µM] | activity change, negative = cytotoxicity [15] 1.24% [at 15.8 µM]

CC1=C(C(=O)O)N2C(=O)[C@@H](NC(=O)[C@H](N)C3=CCC=CC3)[C@H]2SC1
inactive: outcome [1] | outcome [2] | Potency [3] | outcome [4] | Potency [5] | outcome [6] | outcome [7] | Potency [9] | outcome [10] | outcome [11] | outcome [12] | outcome [16] | outcome [14] | outcome [15]

COP(=O)(O)OP(=O)(O)OC
inactive: outcome [1] | outcome [2] | Potency [3] | outcome [4] | Potency [5] | outcome [6] | outcome [7] | Potency [8] | Potency [9] | outcome [10] | outcome [11] | outcome [16] | outcome [13] | outcome [15]

O=C=NCC1CCCC(CN=C=O)C1 (stereo unspecified)
inactive: outcome [1] | outcome [2] | Potency [3] | outcome [4] | Potency [5] | outcome [6] | Potency [8] | Potency [9] | outcome [11] | outcome [12] | outcome [16] | outcome [13] | outcome [15]

COc1ccc2c(c1)c1c3n2CCN(C)C3=NCC1
inactive: outcome [1] | outcome [2] | Potency [3] | outcome [4] | Potency [5] | outcome [6] | outcome [7] | Potency [8] | Potency [9] | outcome [10] | outcome [11] | outcome [12] | outcome [16] | outcome [13] | outcome [14] | outcome [15]

CC(=O)CCC1=C(C)CCCC1(C)C
inactive: outcome [1] | outcome [2] | Potency [3] | outcome [4] | Potency [5] | outcome [6] | Potency [8] | Potency [9] | outcome [10] | outcome [11] | outcome [12] | outcome [16] | outcome [13] | outcome [15]

CCCCC1CCC(O)CC1 (stereo unspecified)
inactive: outcome [1] | outcome [2] | Potency [3] | outcome [4] | Potency [5] | outcome [6] | outcome [7] | Potency [8] | Potency [9] | outcome [10] | outcome [12] | outcome [16] | outcome [13] | outcome [14] | outcome [15]
